Among all 4,100 compounds or so, about 1,600 (39%) were called active. About 25% were inconclusive and are not listed. This is one part of the list. Values without a mark were called inactive. Calls follow the shape of the dose curve; as a rule, active = well fitted inhibition curve with a large enough effect; inconclusive = small, poorly fitted or top-dose-only effect; inactive = no such curve, though single readings can be large or run the other way.
% is scaled to controls: 0 for no effect and ±100 for the full control effect; potency is read from the fitted curve at half-maximal effect.

A short description of the test: qHTS Validation assay for Inhibitors of Plasmodium falciparum Dd2 growth in vitro. Also: nearly all actives have a fitted effect of over 70% in size. Conditions: P. falciparum Dd2 in RBCs, SYBR Green growth, 72 h; series mostly up to 28.7 µM; activity change, negative = inhibition: at the top concentration. The text has this:
Malaria, a parasitic disease spread to humans through the bite of a Plasmodium infected Anopheles mosquito, continues to be a global health burden affecting millions of people, with an estimated 228 million cases and 405,000 deaths in 2018. Concerns about safety and limitations of current antimalarial treatments strongly emphasize the need to develop new therapeutic options. The scarce number of chemotypes and validated drug targets with efficacy against the liver stage, have hindered development of new antimalarials. To address this, a chemoprophylactic drug discovery effort was conducted through a combined phenotypic high-throughput asexual blood stage and liver stage screen, providing a robust foundation to identify liver-stage active lead chemotypes. Compounds were initially screened against Plasmodium falciparum Dd2 strain parasites using a in vitro SYBRGreen-1 based 72 hr proliferation assay to identify novel chemotypes to advance to liver stage assays. NIH/NCATS Early Translation Branch Assay Submitter (PI): Anton Simeonov Ph.D.
[…] Assay Protocol: PROTOCOL TABLE (as described by Inglese et al., 2007) SEQUENCE No. (e.g., 1, 2, 3, etc.); PARAMETER (e.g., Cells, Incubation, Reagent, etc.); VALUE; DESCRIPTION SEQUENCE, Parameter, Description 1; Reagent; 3 uL complete malaria growth medium, 1536 TC treated Black clear bottom plate 2; Controls; 23 nL positive control artesunate (300 nM final) to column 1; Neutral control DMSO to columns 2-4 3; Compound; 23 nL of compounds in dose response concentration (29 uM to 0.5 nM final) 4; Reagent; 5 uL malaria infected red blood cells (2.5% hematocrit final, 0.3% parasitemia 5; Time; 72 hours at 37C (5% O2, 5% CO2, 90% N2; 95% Rh) 6; Reagent; 2 uL lysis buffer/SYBRGreen-1, 25 sec shake immediately following dispense 7; Time; ~16 hours at 37C (5% O2, 5% CO2, 90% N2; 95% Rh) 8; Detector; EnVision (PerkinElmer) bottom read at 485/14nm excitation and 535/25 nm emission NOTES (numbers refer to sequence above): 1; Complete Malaria Growth Media: 1X RPMI-1640 w/L-glutamine, 5.5g/L Albumax II, 367 uM Hypoxanthine, 25 mM HEPES, 0.25% Sodium Bicarbonate, 35 uM Gentamicin sulfate 2; Controls were added using the Kalypsis Pintool (Wako USA) equipped with 1536 pinhead 3; Compounds were added in a 7-point, titration with a high final concentration of 29 uM by Pintool from seven inter-plate titrations of library plates and two DMSO control plates at the beginning and end (see Yasgar et al., 2008). 4; Red blood cells infected with Plasmodium falciparum Dd2 parasites were used. 6; Lysis buffer: 20 mM Tris-HCl, 10 mM EDTA, 0.16% Saponin, 1.6% Triton-X, 10X SYBR Green. REFERENCE: Inglese J, Shamu CE, Guy RK. 2007. Reporting data from high-throughput screening of small-molecule libraries. Nat Chem Biol. doi:10.1038/nchembio0807-438 Yasgar A, Shinn P, Jadhav A, Auld D, Michael S, Zheng W, Austin CP, Inglese J, Simeonov A. 2008. Compound Management for Quantitative High-Throughput Screening. J Lab Autom 13:79-89. doi:10.1016/j.jala.2007.12.004
For orientation: qHTS replaces the single test concentration by a dilution series.
In the case of `Cc1nc2sc(C(c3ccco3)N3CCN(C(c4ccccc4)c4ccccc4)CC3)c(O)n2n1` (centres undefined), the Potency is 5.96 µM (active).
Turning to `CCOc1ccc(CN2CC[C@@](C)(O)[C@H](N3CCCC3)C2)cc1`, the “activity change, negative = inhibition” value was -16.2%.
Take `CCc1ccccc1CN1CCC(CO)(CN2CCCC2)CC1`: the “activity change, negative = inhibition” value was 0.298%.
For the compound `CSc1cccc(NC(=O)Cn2c(-c3ccc(F)cc3)nc(C)c(CCO)c2=O)c1`, the Potency is 13.3 µM (active).
Turning to `CCN1C(=O)C2(CCN(S(=O)(=O)c3ccc(Cl)cc3C)CC2)c2ccccc21`, the Potency was 5.31 µM (active).
In the case of `CCN(CC)CCCC(C)Nc1cc(/C=C/c2ccccc2Cl)nc2cc(Cl)ccc12` (centres undefined), the Potency is 0.842 µM (active).
For the compound `CN1CCC2(C1)CN(Cc1ccccc1)c1ccc(C(=O)Nc3ccc(F)cc3)cc12` (centres undefined), the Potency was 19.3 µM (active).
As for `COc1ccc(CCNC(=O)Cn2c(-c3cccs3)cc3cc(F)ccc32)cc1OC`, the Potency is 4.73 µM (active).
Turning to `Cc1nn2c(c1-c1ccccc1OCc1ccccc1)N(Cc1ccccc1)CCC2`, the Potency was 15.3 µM (active).
`Cn1cc(-c2ccccc2Oc2ccccc2)c2nc(CN3CCOCC3)cn2c1=O`: the “activity change, negative = inhibition” value was -9.15% [at 43.1 µM].
For `CCN1CCN(Cc2ccc(NC(=O)c3cc(NC(=O)C(=O)c4c[nH]c5ccccc45)cc(OC)c3)cc2C(F)(F)F)CC1`, the Potency was 0.668 µM (active).
Consider `Cc1noc([C@@H]2CN(C3CCSCC3)C[C@H]2CO)n1`, for which the “activity change, negative = inhibition” value was 16.2%.
As for `COc1ccc(C(=O)NCc2nnc3c(-c4nc(C(C)C)no4)cccn23)cc1F`, the “activity change, negative = inhibition” value was -19.9%.
As to `O=c1[nH]c(N2CCOCC2)nc2c1CCN(Cc1cccc(C(F)(F)F)c1)CC2`, the “activity change, negative = inhibition” value was -22.4%.
On to `CC(C)c1nc2c(c(-c3ccc(O)cc3)n1)CCN(CC1CCCCC1)CC2`, for which the Potency was 4.73 µM (active).
The same measure, in the same setting: the figure for `CCCNC(=O)N1CC(Oc2cccc(-c3nc(-c4ccccc4)no3)c2)C1` is 13.3 µM (active); for `CCOC(=O)c1cc(C)n(Cc2ccc(OCC)c(OC)c2)c1C` it is 10.6 µM (active).
Take `COc1ccc(C2Cn3cnc(C(=O)N4CCC(C(=O)Nc5ccc(F)c(C)c5)CC4)c3CO2)cc1` (centres undefined): the “activity change, negative = inhibition” value is 2.95%.
As for `CN(C)c1ccc(CN2CCC3(C2)C(=NC2CCCCC2)NC(=O)N3c2cccnc2)cc1` (centres undefined), the “activity change, negative = inhibition” value is -28.4%.
On to `Cc1cc(N2CCN(C3CCCC3)CC2)n2c(nc3ccccc32)c1C#N`, for which the Potency was 1.06 µM (active).
`CCOC(=O)C(C)/C(C)=N/NC(N)=S` (centres undefined): the Potency is 2.66 µM (active).
Consider `CC(NCc1ccccc1O)C12CC3CC(CC(C3)C1)C2` (centres undefined), for which the Potency was 0.0944 µM (active).
On the same count and under the same terms, then `CCCOc1ccc(Oc2nc(-c3ccncc3)nc3ccccc23)cc1`, with 4.22 µM (active); and `Cc1c(O)c(CN2CCCC2)cc2c1oc(=O)c1ccccc12`, with 2.66 µM (active); and `CCOc1cc(C2CC(=O)NC3=C2C(=O)C(C(=O)OC)C(C)C3)cc(Br)c1O` (centres undefined), with 6.68 µM (active).
Regarding `CCCc1noc(-c2cccn3c(CNC(=O)c4ccccc4OCC)nnc23)n1`, the “activity change, negative = inhibition” value is -8.26%.
Consider `CC1(c2ccccc2)N(Cc2ccccc2)C(=O)OC12CCN(Cc1cccc(O)c1)CC2` (centres undefined), for which the Potency is 8.41 µM (active).
Still for that read-out and setting: the figure for `COc1cnc(-c2ccccn2)nc1Sc1ccc(Cl)cc1` is 5.96 µM (active).
On to `COc1cc(O)c(C(CCN2CCCCC2)c2ccc3c(c2)OCO3)c(OC)c1` (centres undefined), for which the Potency is 1.33 µM (active).
Regarding `CCCCn1cc(C(=O)c2cc(Br)ccc2O)cc(C#N)c1=O`, the Potency was 13.3 µM (active).
Regarding `O=C(Nc1ccc2c(N3CCCC3)ncnc2c1)c1cccc(F)c1`, the Potency is 4.73 µM (active).
On to `CCCCCCCn1c(NC(=O)CC)nc2ccccc21`, for which the Potency was 16.8 µM (active).
In the case of `O=C(Nc1ccc(F)cc1)Nc1nnc(SCC(=O)N2CCCCC2)s1`, the “activity change, negative = inhibition” value was -27.1%.
On the same count and under the same terms, the figure for `CCCS(=O)(=O)NCCc1ncc(C)n1C(C)C` is -51.1%; for `CNC(=O)[C@H]1C[C@H](Oc2ccccc2)CN1Cc1c[nH]c2ccc(OC)cc12` it is -11.3%.
Consider `COc1cc(NC(=O)c2cc3c(Cl)nc4ccccc4c3s2)cc(OC)c1OC`, for which the Potency was 4.73 µM (active).
For `COc1ccc(C(=O)N2CCC(n3cc(-c4nc(-c5ccccc5)no4)nn3)C2)cc1` (centres undefined), the “activity change, negative = inhibition” value was -1.74%.
The same measure, in the same setting: then `CCCNC(=O)N1CCC(N2C(=O)[C@H](OCCOC)[C@@H]2c2ccncc2)CC1`, with 4.94%.
As to `O=C(Nc1ccncc1)C1c2ccccc2Oc2ccccc21`, the “activity change, negative = inhibition” value is -9.75%.
Regarding `O=C(c1ccc2ncccc2c1)N1CCc2c(nc3cc[nH]n3c2=O)C1`, the “activity change, negative = inhibition” value was 8.27%.
Consider `Cc1cc(C)cc(N=Cc2[nH]c3ccc(Br)c(Cl)c3c2O)c1`, for which the Potency is 11.9 µM (active).
Take `CC(=O)SC1CC(=O)N(c2c(C)cccc2C)C1=O` (centres undefined): the “activity change, negative = inhibition” value is 25.1%.
Take `COc1cc(-c2nc(-c3c(C)noc3C)cc3c2cc(C)n3CCN(C)C)ccn1`: the Potency is 17.2 µM (active).
For `Cc1cc(Cl)ccc1NC(=O)N1C[C@H](c2nc(-c3cccnc3)no2)[C@@H](C)C1`, the “activity change, negative = inhibition” value was -5.05%.
As for `CCCCNC(=O)c1cccc2c1CCN2S(=O)(=O)c1cccc(C)c1`, the “activity change, negative = inhibition” value is -16.4%.
Consider `Cc1ccc(Cl)cc1N1CCN(C(=O)c2ccc3c(c2)N(Cc2ccccc2F)C(=O)c2ccccc2S3(=O)=O)CC1`, for which the Potency is 5.31 µM (active).
For the compound `COc1ccc(Oc2c(C(F)(F)F)oc3c(CN4CCCC(C)C4)c(O)ccc3c2=O)cc1` (centres undefined), the Potency was 2.37 µM (active).
Regarding `CC[C@@]1(O)CCN(C(=O)c2cccc(-c3cccc(OC)c3)c2)C[C@H]1O`, the “activity change, negative = inhibition” value was 36.8%.
On to `Fc1cc(F)cc(Cc2nc3nccc(-c4cccs4)n3n2)c1`, for which the “activity change, negative = inhibition” value was -9.69%.

Source of the values: PubChem BioAssay AID1347416 (National Center for Advancing Translational Sciences (NCATS), 2020).
